What all share (format): functional
In experiment [1] the target is Solute carrier family 2, facilitated glucose transporter member 1 (Homo sapiens) (UniProt P11166). Description: ST_JUDE_LEISH: Cytotoxicity at 2uM final concentration against transgenic Leishmania Mexicana promastigotes LmGLUT1 that are glucose transport deficient and complemented with the human glucose transporter GLUT1. Activity is measured by DNA content using SYBR green in vitro.

Experiment [2] has as its target Hexose transporter 1 (Plasmodium falciparum) (UniProt O97467). Description: ST_JUDE_LEISH: Cytotoxicity at 2uM final concentration against transgenic Leishmania Mexicana promastigotes LmPfHT that are glucose transport deficient and complemented with the Plasmodium falciparum hexose transporter. Activity is measured by DNA content using SYBR green in vitro.
Experiment [3] has as its target Glucose transporter (Leishmania mexicana) (UniProt O61059). Nature of the experiment: ST_JUDE_LEISH: Cytotoxicity at 2uM final concentration against transgenic Leishmania Mexicana promastigotes LmGT2 that are glucose transport deficient and complemented with the L. Mexicana glucose transporter 2. Activity is measured by DNA content using SYBR green in vitro.

Solute carrier family 2, facilitated glucose transporter member 1 (Homo sapiens), sequence (P11166 whole entry): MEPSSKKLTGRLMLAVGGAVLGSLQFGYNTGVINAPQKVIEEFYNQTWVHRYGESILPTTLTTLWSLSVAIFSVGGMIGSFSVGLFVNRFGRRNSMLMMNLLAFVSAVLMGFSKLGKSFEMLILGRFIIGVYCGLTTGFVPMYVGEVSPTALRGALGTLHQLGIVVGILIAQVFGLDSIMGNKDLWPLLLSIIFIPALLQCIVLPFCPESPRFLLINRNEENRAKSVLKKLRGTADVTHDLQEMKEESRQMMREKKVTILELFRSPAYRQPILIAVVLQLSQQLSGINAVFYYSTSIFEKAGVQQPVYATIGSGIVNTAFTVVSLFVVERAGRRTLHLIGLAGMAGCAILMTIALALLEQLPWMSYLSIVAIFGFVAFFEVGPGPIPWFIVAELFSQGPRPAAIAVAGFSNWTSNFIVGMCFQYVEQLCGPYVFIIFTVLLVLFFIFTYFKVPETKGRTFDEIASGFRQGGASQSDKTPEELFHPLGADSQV

As for `CN1CCCN(Cc2cccc(-c3ccc(NC(=O)c4cccc(Cl)c4)cc3)c2)CC1`, the inhibition was 71.1% in experiment [1], 80% in experiment [2] and 69.1% in experiment [3].
The matching figures for `COC1CCC(C(=O)Nc2ccc(-c3cccc(-c4nc5cc(C(F)(F)F)ccc5[nH]4)c3)cc2)CC1` (stereo not given): 0.64%, -0.27% and 0.65%.
For `CC(C)[C@H](NC(=O)c1ccc(O)c(-c2ccc(Cl)c(Cl)c2)c1)C(=O)NCCN(C)C` the same measures were 0.25%, 0.6% and 1.16%.
The matching figures for `CNCCNCc1ccc(-c2ccc(-c3nc4cc(C(F)(F)F)ccc4[nH]3)cc2)cc1`: -0.49%, 3.17% and 2.46%.
For the molecule `O=C(/C=C/c1ccc(Cl)c(Cl)c1)NCCCCCN1CCC(NC(=O)Nc2cccc(Cl)c2F)CC1`, the inhibition was -0.8% in experiment [1], -0.65% in experiment [2] and -9.82% in experiment [3].
Turning to `CCn1cc(C=C2Oc3c(ccc(O)c3CN3CCCCC3)C2=O)c2cc(OC)ccc21`, the inhibition in experiment [1] was 3.02%; in experiment [2], 2.04%; in experiment [3], -0.31%.
The matching figures for `COc1ccc(CN2CCC(NCc3cccc([N+](=O)[O-])c3)CC2)cc1`: 5.28%, 7.16% and 6.36%.
For `Cc1cc(NC(=O)Nc2ccc(Oc3ccccc3)cc2)c2ccccc2n1`, the inhibition in experiment [1] is 0.26%; in experiment [2] it was 1.44%; in experiment [3], -0.34%.
For `CCOC(=O)c1c(C)n(-c2ccccc2)c2ccc(O)cc12` the same measures were -0.44%, 2.67% and 0.95%.
For the molecule `Nc1nccc2ccc(-c3ccc4nccn4c3)cc12`, the values for the inhibition in experiment [1], in experiment [2] and in experiment [3] were 3.49%, 3.17% and 4.92%, respectively.
For `O=C1CCCN1CCCNCc1cccc(-c2ccc(-c3nc4ccccc4[nH]3)s2)c1` the same measures were -0.73%, 0.07% and -0.46%.
For `Nc1nc(N)c2cc(CNc3ccc(Cl)c(Cl)c3)ccc2n1` the same measures were 8.27%, 6.41% and -0.28%.
For `Cc1cccc(C)c1CNc1ccnc2cc(C#N)ccc12` the same measures were 3.83%, 3.15% and 2.98%.
Turning to `CCCCCN1CCCN(Cc2cccc(NC(=O)c3cc4ccccc4s3)c2)CC1`, the inhibition worked out at 1.99% in experiment [1], 1.5% in experiment [2] and 3.66% in experiment [3].
For `COCn1ccc2c3c(N)nc(N)nc3ccc21` the same measures were 0.07%, 6.21% and 2.32%.
For `CN(c1ccc2c(c1)nc(NCc1ccccc1)n2C)c1ccnc(Nc2ccc(CS(C)(=O)=O)cc2)n1` the same measures were 4.69%, 1.86% and 3.22%.
For `COc1ccc(OCc2ccccn2)c(C2CCN(CCCCNC(=O)c3ccc(NC(=O)c4ccc(Cl)cc4)cc3)CC2)c1` the same measures were 1.01%, -4.32% and -2.76%.
As for `CN(C)c1ccc(-c2cscc2C(=O)NC2CCCN(Cc3cccnc3)C2)cc1` (stereo not given), the inhibition in experiment [1] is -0.4%; in experiment [2], -0.27%; in experiment [3] it was -0.28%.
For `COc1ccc(Cl)cc1N1CCN(CCCNC(=O)c2ccc(-c3nc4cc5ccccc5cc4[nH]3)c(F)c2)CC1` the same measures were 1.51%, 3.41% and 1.26%.
In the case of `Cc1cc(=O)[nH]c2cc(Nc3ccnc(Nc4cccc(C(N)=O)c4)n3)ccc12`, the values for the inhibition in experiment [1], in experiment [2] and in experiment [3] were 3.02%, 3.83% and 3.24%, respectively.
For `O=C(Nc1cccc(-c2nn3ccccc3c2-c2ccnc(Nc3cccc(C(F)(F)F)c3)n2)c1)c1c(F)cccc1F` the same measures were 0.32%, 1.06% and 0.07%.
The matching figures for `CC(=O)Nc1ccc(C(=O)Nc2cccc(-c3cccc(-c4nc5ccccc5[nH]4)c3)c2)cn1`: 2.35%, -0.22% and 1.34%.
For `N#Cc1ccc(-c2ccc(OCC(O)CN3CCCN(C(=O)C(c4ccc5c(c4)OCO5)N4CCN(C/C=C/c5ccccc5)CC4)CC3)cc2)cc1` (stereo not given) the same measures were 4.32%, 2.9% and 2.95%.
Take `FC(F)(F)c1ccc2[nH]c(-c3ccc(-c4ccc(CN5CCN(c6ccncc6)CC5)cc4)s3)nc2c1`: the inhibition in experiment [1] was 1.51%; in experiment [2], -1.36%; in experiment [3], -2.12%.
On to `COCCOc1ccc(Nc2nccc(-c3c(-c4cccc(NC(=O)c5c(F)cccc5F)c4)nn4ccccc34)n2)cc1Cl`, for which the values for the inhibition in experiment [1], in experiment [2] and in experiment [3] were 13.5%, 11.1% and 2.52%, respectively.
The matching figures for `CC(C)N1CCN(C(CN2CCN(CCCOc3cccc(F)c3)CC2)c2ccc(F)cc2)CC1` (stereo not given): -2.25%, -0.57% and -1.78%.
The matching figures for `Cc1ccc(NC(C)C(=O)Nc2ccc(C#N)cc2)cc1S(=O)(=O)N1CCCCC1` (stereo not given): 58.5%, 71.8% and 58.8%.
For `Clc1ccc2c(NN=Cc3cccs3)ccnc2c1` the same measures were 1.34%, 1.3% and 2.8%.
As to `CN(C)CCCN(C)c1cccc2c1nc(-c1cccnc1)n2CCNCc1ccccc1`, the inhibition in experiment [1] worked out at 6.47%; in experiment [2] it was 7.52%; in experiment [3], 1.45%.
For `Clc1ccc(C2CCN(CCCOc3ccc4c(c3)CCNCC4)CC2)cc1` the same measures were 56.8%, 40.9% and 75.7%.
For `CCC(C)NS(=O)(=O)c1ccc2nc(Nc3ccc(C)c(Cl)c3)n(C(C)C(C)C)c2c1` (stereo not given) the same measures were 2.38%, 2.08% and 1.6%.
The matching figures for `Cc1noc(=O)c2ccc(NC(=O)C(O)(CSc3ccccc3)CC(C)C)cc12` (stereo not given): 6.92%, 4.78% and 3.58%.
On to `Cc1cccc(OC2CCN(c3ncc(C(=O)NCCCN4CCCC4=O)cc3Cl)CC2)c1`, for which the inhibition in experiment [1] is 0.59%; in experiment [2] it was 2.47%; in experiment [3], 0.99%.
For `COc1ccccc1CCNc1ncc(F)c(N[C@@H](Cc2ccccc2)C(=O)NCCc2ccccc2)n1` the same measures were 0.53%, -0.37% and 0.24%.
As for `CC(Cc1ccc(CNC(=O)NCc2ccc(CC(C)NCCc3cccc(Cl)c3)cc2)cc1)NCCc1cccc(Cl)c1` (stereo not given), the inhibition in experiment [1] was found to be 82.9%; in experiment [2] it was 79%; in experiment [3], 18.9%.

What is called inhibition is the relative decrease from the control value, in per cent.
